Bioassay records: PubChem BioAssay, SRMLSC
DPM-DC inhibit: S. pneumoniae DPM-DC inhibition; 65,000 compounds, 0.49% hits; purified DPM-DC, PK/LDH coupled NADH fluorescence; calls only at 10 µM;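 active means the 320 compounds with the highest percent inhibition in the single-dose primary screen, excluding strongly autofluorescent ones, cut at about 32% in these data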;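 further: kinetic rate of NADH fluorescence loss reporting ADP formed by the decarboxylase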
A340 absorber: compound absorbs light at 340 nm. compound absorbance at 340 nm, fold over control. fold change at 10 µM. 65,000 tested, under 10 active;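 active means at 10 µM dose, initial 340 nm absorbance at least 2 fold that of control wells; inactive means change under 2 fold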;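 further: initial absorbance extrapolated from kinetic A340 decline of NADH oxidation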
NADH enzymes: blocks coupling enzymes of NAD/NADH assays | AID 774 | 65,000 compounds, 0.02% hits | IC50, µM (series often up to 10 µM), without a hit: top-dose inhibition | coupled PK/LDH NADH assays, four targets;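 active means single-dose screening hits from any of four coupled enzyme assays that gave an IC50 when retested across doses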;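 further: the DPM-DC format reads NADH fluorescence rather than 340 nm absorbance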
Spn PMK inh: blocks S. pneumoniae phosphomevalonate kinase | purified PMK, PK/LDH-coupled NADH absorbance 340 nm | inhibition, % at 10 µM | 65,000 compounds, 0.49% hits;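 active means top-ranked compounds by inhibition in the single 10 µM screen, taking a fixed number of the strongest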;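 further: 0% = full reaction with DMSO carrier and 100% = background rate without enzyme reaction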
Autofluor 339: intrinsic fluorescence of library compounds, ex339/em460 – biochemical, MLSMR library, data from DPM-DC assay, artefact control, profiling panel. compound autofluorescence, ex339/em460 nm, NADH buffer; hits give high values; 1 = no-compound wells, NADH background. fluorescence fold increase at 10 µM. 65,000 compounds, 5.5% hits. AID 709;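 active means at 10 µM, mean starting fluorescence two-fold or more over control wells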;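 further: signal is the first read of a kinetic run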
Spn MK inh: S. pneumoniae mevalonate kinase inhibition | purified MK, PK/LDH-coupled NADH absorbance 340 nm | inhibition, % at 10 µM | 65,000 compounds, 0.48% hits;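 active means ranked among the strongest by inhibition in the single 10 µM screen, a fixed top-ranked set picked for dose follow-up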
* marks the source's active call; other numbers are inactive results; i = inactive; . = not tested or not shown; + = active, no number. Compounds with a hit are over-represented: about 6.3% of the library has one in this group of screens.

SMILES	DPM-DC inhibit	A340 absorber	NADH enzymes	Spn PMK inh	Autofluor 339	Spn MK inh
CC1(c2ccccn2)Nc2ccccc2-c2nc3ccccc3n21 (stereo not given)	.	1.1	4%	5	3.8*	2
O=C1C(=O)N(CCN2CCOCC2)C(c2ccncc2)/C1=C(/O)c1ccc2c(c1)OCO2 (stereo not given)	i	1.1	26%	0	1.1	79*
CC1CN(c2oc(-c3ccco3)nc2S(=O)(=O)c2ccccc2)CC(C)O1 (stereo not given)	i	1.1	2%	5	1.1	2
Clc1ccccc1OCCN1CCCCC1	i	1.1	17%	11	1.1	41*
COc1ccc(C2C=C(c3cccs3)Nc3nc(CCCO)nn32)cc1 (stereo not given)	.	1.1	9%	17	3.9*	0
COc1cc(C(=O)Nc2ccc(-c3nc4cc(C)ccc4o3)c(O)c2)cc(OC)c1OC	.	1.2	2%	3	4.7*	0
O=C(CSc1nc2ccccc2c(=O)n1Cc1ccco1)c1ccccc1	i	0.98	5%	10	1.1	6
CCn1c(=O)c(C(=O)CN2CCCc3ccccc32)c(N)n(Cc2ccccc2)c1=O	i	1	7%	16	1.1	1
CC(C)Oc1ccc2c(=O)c(-c3ccccc3)coc2c1	i	0.97	2%	4	1	7
CCOC(=O)Nc1nnc(-c2ccc(OC)c(OC)c2)s1	.	1.1	11%	12	3.7*	9
O=C(Nc1ccc(-c2nc3cccnc3s2)cc1)c1ccc(Br)o1	.	1.1	6%	9	2.2*	3
CC(C)OC(=O)CC(=O)c1sc2nc3c(cc2c1N)CN(C)CC3	.	1.1	12%	19	4.8*	4
COc1ccc(CN2CCN(c3ccccn3)CC2)c(OC)c1	i	1	20%	23	1.1	36
CC(=O)NC(=O)NC1OC(=O)C(Cl)=C1Cl (stereo not given)	i	1	2%	7	1.1	0
Cc1ccc(N2CCN(C(=O)C3CCN(S(=O)(=O)c4cccc5nsnc45)CC3)CC2C)cc1 (stereo not given)	i	1	8%	20	1.1	5
COc1ccc(CCNc2oc(COc3ccccc3)nc2C#N)cc1	i	1	3%	0	1.1	9
O=C(NCC1CCCO1)c1ccc2c(=O)n(CCc3ccccc3)c(=O)[nH]c2c1 (stereo not given)	i	1.1	9%	20	1.4	4
CC(C)c1cc(=O)oc2c3c4c(cc12)CCCN4CCC3	.	1.1	5%	4	2.1*	6
COc1ccc(-c2cc(C(F)(F)F)n3ncc(C(=O)NCC4CCCO4)c3n2)cc1OC (stereo not given)	i	1.1	3%	0	1.7	0
COC(=O)c1c(C(=O)OC)c2ccncn2c1Cl	+	1.1	24%	17	1.7	10
COCCn1c(SCc2nnc(-c3ccccc3)o2)nc2sc3c(c2c1=O)CCC3	i	1	7%	9	1.2	11
O=C(Nc1cccc(-c2cn3cccnc3n2)c1)c1ccc2c(c1)OCO2	.	1	8%	10	5.3*	5
O=C(CSc1nnc2ccccn12)NCc1cccs1	i	0.99	13%	17	0.87	6
O=S(=O)(c1ccccc1)N1CCN(c2ncnc3sc(-c4ccccc4)cc23)CC1	.	1.1	2%	2	5.2*	1
Cn1c(=O)c2c(SCC(=O)NCC3CCCO3)nc(-c3cccs3)nc2n(C)c1=O (stereo not given)	.	1.2	3%	2	2.2*	3
SMILES	DPM-DC inhibit	A340 absorber	NADH enzymes	Spn PMK inh	Autofluor 339	Spn MK inh
c1cncc(-c2nc(Oc3ccc(-c4nnco4)cc3)c3c4c(sc3n2)CCCC4)c1	.	1	6%	12	2.1*	0
COc1ccc(C2C=C(c3ccc(Br)cc3)Nc3nc(N4C(=O)CCC4=O)nn32)cc1 (stereo not given)	.	1.1	6%	8	3.9*	3
N#Cc1nc(Cc2ccccc2)oc1N1CCC(Cc2ccccc2)CC1	i	1	0%	0	1.1	1
COc1ccc(CCNC(=O)c2ccc3nc(-c4ccco4)c(-c4ccco4)nc3c2)cc1OC	i	1	19%	15	2.4*	27
CCOC(=O)CSc1nc(C)c2cc(OC)ccc2n1	.	1.1	0%	0	3.7*	0
COc1ccc(-c2cc(C(F)F)n3ncc(C(=O)NCC4CCCO4)c3n2)cc1 (stereo not given)	.	1	4%	5	3*	6
CN(C(=O)c1ccc(Cl)c(S(=O)(=O)N2CCOCC2)c1)c1ccccc1C(=O)O	i	0.98	6%	9	1	8
CC(=O)OCCCN1C(=O)c2ccc(Br)cc2C1=O	i	1.1	8%	8	1.1	16
CN(C)Cc1cn(CCC(=O)O)c2ccccc12	i	1	4%	8	1.4	5
Cn1c(SCC(=O)N(C2CCCCC2)C2CCCCC2)nnc1-c1cccs1	i	1	3%	0	1.1	8
COc1ccc(CN2CCCC(C(=O)N3CCCC3)C2)cc1 (stereo not given)	i	1	3%	10	1.1	0
O=C1NC(c2ccco2)Nc2ccccc21 (stereo not given)	.	0.99	4%	15	2.9*	5
FC(F)(F)c1cccc(N2CCN(Cc3cccnc3)CC2)c1	i	1	9%	1	1	56*
N#Cc1cnn(-c2ccccc2)c1N	i	0.95	6%	2	1.1	17
COC(=O)c1ccc2c(=O)n(CCN3CCOCC3)c(SCC(=O)NC3CCCCC3)nc2c1	i	1.1	4%	12	1.1	0
COCCNC(=O)c1c(N)n(CCCn2ccnc2)c2nc3ccccc3nc12	.	1.1	12%	13	3.8*	10
O=C(Nc1ccc2c(c1)OCO2)OCc1ccccc1	i	0.99	3%	3	1	14
CCOC(=O)c1cc(-c2cccs2)nc2onc(C)c12	.	1	6%	11	4.8*	0
COc1ccc(NC(=O)c2cnc3sccn3c2=O)cc1	i	1.2	7%	15	0.95	4
COc1ccc(CCn2nnnc2C(C(C)C)N2CCN(c3ncccn3)CC2)cc1OC (stereo not given)	i	1	6%	10	1.1	9
O=C(c1ccccc1)c1ccc(Oc2ncccn2)cc1	i	1	4%	12	0.98	0
Cc1oc2cc(O)ccc2c(=O)c1Oc1ccccc1Br	.	1.1	3%	5	2.2*	0
